One experiment has as its target ZNF721 DBD1 (Homo sapiens, UniProt Q8TF20-2 29-461). In words: HT-SELEX; 20 mM HEPES pH 7, 140 mM KCl, 5 mM NaCl, 1 mM K2HPO4, 2 mM MgSO4, 100 uM EGTA, ZnSO4, 0.1% Tween20; room temperature, 1 h; high values mean tight binding. The conditions noted are these: protein: ivt; tags: eGFP (N-terminal); dsDNA, one strand shown. The method in brief: (§1)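 A tagged transcription factor, either full-length or its DNA-binding-domain fragment, was made in HEK293 lysate or cell-free extract, immobilised on beads and incubated with a randomized 40-base DNA library for 1 h at room temperature in HEPES/KCl low-stringency buffer containing Tween20. Washed beads were heat-eluted, and the bound DNA was PCR-amplified over successive cycles and Illumina-sequenced at ~3 million 60 bp reads per sample. The binding signal is the relative k-mer count in selected reads, where a higher value means tighter binding.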
ZNF721 DBD2, sequence (Q8TF20 383-911): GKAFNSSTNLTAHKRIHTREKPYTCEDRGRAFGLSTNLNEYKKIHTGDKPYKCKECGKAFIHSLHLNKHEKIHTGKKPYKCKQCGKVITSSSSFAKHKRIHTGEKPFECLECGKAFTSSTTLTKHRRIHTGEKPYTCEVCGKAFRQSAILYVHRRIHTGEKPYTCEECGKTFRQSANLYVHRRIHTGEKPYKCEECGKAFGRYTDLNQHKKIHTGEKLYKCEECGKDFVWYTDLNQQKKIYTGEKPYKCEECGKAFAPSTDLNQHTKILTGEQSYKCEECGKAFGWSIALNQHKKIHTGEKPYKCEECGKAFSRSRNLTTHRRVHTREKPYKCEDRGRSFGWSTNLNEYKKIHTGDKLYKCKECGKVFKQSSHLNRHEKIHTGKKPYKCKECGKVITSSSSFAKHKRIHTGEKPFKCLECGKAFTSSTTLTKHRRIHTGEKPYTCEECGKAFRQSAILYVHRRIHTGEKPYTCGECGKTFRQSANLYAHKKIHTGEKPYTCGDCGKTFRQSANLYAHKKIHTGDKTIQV
ZNF721 DBD1, sequence (Q8TF20 17-449): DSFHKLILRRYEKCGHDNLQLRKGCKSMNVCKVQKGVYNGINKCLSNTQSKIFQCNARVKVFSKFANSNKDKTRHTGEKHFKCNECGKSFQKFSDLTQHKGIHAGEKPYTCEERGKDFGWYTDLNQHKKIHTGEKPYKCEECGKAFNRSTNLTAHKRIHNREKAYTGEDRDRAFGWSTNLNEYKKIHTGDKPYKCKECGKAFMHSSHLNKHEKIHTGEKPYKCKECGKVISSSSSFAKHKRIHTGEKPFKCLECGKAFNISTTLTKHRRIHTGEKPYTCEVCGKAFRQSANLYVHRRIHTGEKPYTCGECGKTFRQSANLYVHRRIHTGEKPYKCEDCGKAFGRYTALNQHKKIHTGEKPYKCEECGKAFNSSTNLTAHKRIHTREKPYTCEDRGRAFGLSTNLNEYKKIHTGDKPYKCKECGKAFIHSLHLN
Regarding CTCCCCCTCC, the binding signal stood at 0.00784 relative 10-mer count.

On to AGGGGCGGGG, for which the binding signal is 0.0044 relative 10-mer count.

The sequence CTCCCACCCC gave a binding signal of 0.0128 relative 10-mer count.

In turn, AAAGAAGCTA displayed a binding signal of 0.109 relative 10-mer count.

CGAAAAAAAA displayed a binding signal of 0.0159 relative 10-mer count.

CCCCACCCGC came in with a binding signal of 0.00651 relative 10-mer count.

For the sequence CCCCGCGCCC, the binding signal came out at 0.00482 relative 10-mer count.

CCCCATCCCC: the binding signal was 0.0083 relative 10-mer count.

As to CTCCTCCCCC, the binding signal was determined as 0.00633 relative 10-mer count.

Regarding AAAAGCAGTA, the binding signal came to 0.0204 relative 10-mer count.

AAAAAGCATA had a binding signal of 0.0303 relative 10-mer count.

The sequence CCCCCCCGCC came in with a binding signal of 0.00706 relative 10-mer count.

As for CCCTCCCCCA, the binding signal was found to be 0.00881 relative 10-mer count.

CACCCTCCCA registered a binding signal of 0.00555 relative 10-mer count.

In the case of ACCACCCCCC, the binding signal is 0.00771 relative 10-mer count.

In turn, AGTGTTTCCA returned a binding signal of 0.0113 relative 10-mer count.

As to CGAAAAAAGC, the binding signal amounted to 0.0584 relative 10-mer count.

CCCCCCTCCA gave a binding signal of 0.0055 relative 10-mer count.

CGACCCCCCC yielded a binding signal of 0.00427 relative 10-mer count.

In turn, CTCCCCCGCC came in with a binding signal of 0.0056 relative 10-mer count.

CCCCCACCGC had a binding signal of 0.00936 relative 10-mer count.

ACAAAAAACA returned a binding signal of 0.00197 relative 10-mer count.

Sequence CCACCCCAGC gave a binding signal of 0.00372 relative 10-mer count.

For the sequence CCCCCCAACC, the binding signal worked out at 0.00651 relative 10-mer count.

For the sequence CGCCACCCCC, the binding signal was 0.00706 relative 10-mer count.

The sequence CCACCCAACC returned a binding signal of 0.00674 relative 10-mer count.

As to GCATACCCAC, the binding signal came out at 0.00899 relative 10-mer count.

Turning to CCCCACCCCC, the binding signal was 0.0179 relative 10-mer count.

GCCCCACCAC came in with a binding signal of 0.00555 relative 10-mer count.

Turning to CCCCGCCACC, the binding signal was determined as 0.0105 relative 10-mer count.

CCCACCTCCC displayed a binding signal of 0.017 relative 10-mer count.

Sequence CCCCACCCAC yielded a binding signal of 0.0124 relative 10-mer count.

As for CCCTACCCCA, the binding signal is 0.00491 relative 10-mer count.

Turning to ACAAAAAAAA, the binding signal is 0.0167 relative 10-mer count.

Consider AGGTGGGTGG, for which the binding signal came to 0.00642 relative 10-mer count.

CCGCCCCCTC came in with a binding signal of 0.00573 relative 10-mer count.

In turn, CCACGTCCCC registered a binding signal of 0.00376 relative 10-mer count.

AGGGTGGTGG: the binding signal amounted to 0.00642 relative 10-mer count.

AAAAAAAAAA registered a binding signal of 0.0189 relative 10-mer count.

Sequence GAAAAAAAAA showed a binding signal of 0.0136 relative 10-mer count.

Another experiment addresses ZNF721 DBD2 (Homo sapiens, UniProt Q8TF20-2 395-923). The experiment is described as above. The conditions noted are these: protein: ivt; tags: eGFP (N-terminal); dsDNA, one strand shown. The method in brief:
as §1
The sequence CTCCCCCTCC displayed a binding signal of 0.00324 relative 10-mer count.

With AGGGGCGGGG, the binding signal was found to be 0.00168 relative 10-mer count.

The sequence CTCCCACCCC had a binding signal of 0.00455 relative 10-mer count.

In turn, AAAGAAGCTA gave a binding signal of 0.00132 relative 10-mer count.

On to CGAAAAAAAA, for which the binding signal turned out to be 0.0695 relative 10-mer count.

Sequence CCCCACCCGC returned a binding signal of 0.003 relative 10-mer count.

The sequence CCCCGCGCCC came in with a binding signal of 0.00228 relative 10-mer count.

CCCCATCCCC returned a binding signal of 0.0036 relative 10-mer count.

In turn, CTCCTCCCCC showed a binding signal of 0.00216 relative 10-mer count.

As for AAAAGCAGTA, the binding signal came out at 0.117 relative 10-mer count.

The sequence AAAAAGCATA registered a binding signal of 0.0372 relative 10-mer count.

CCCCCCCGCC yielded a binding signal of 0.00276 relative 10-mer count.

CCCTCCCCCA yielded a binding signal of 0.00839 relative 10-mer count.

With CACCCTCCCA, the binding signal is 0.00443 relative 10-mer count.

With ACCACCCCCC, the binding signal turned out to be 0.00288 relative 10-mer count.

AGTGTTTCCA registered a binding signal of 0.284 relative 10-mer count.

As to CGAAAAAAGC, the binding signal turned out to be 0.0645 relative 10-mer count.

For CCCCCCTCCA, the binding signal is 0.0024 relative 10-mer count.

CGACCCCCCC gave a binding signal of 0.0018 relative 10-mer count.

CTCCCCCGCC showed a binding signal of 0.00216 relative 10-mer count.

CCCCCACCGC registered a binding signal of 0.00479 relative 10-mer count.

Sequence ACAAAAAACA displayed a binding signal of 0.172 relative 10-mer count.

For CCACCCCAGC, the binding signal was found to be 0.00252 relative 10-mer count.

CCCCCCAACC had a binding signal of 0.00707 relative 10-mer count.

CGCCACCCCC came in with a binding signal of 0.0024 relative 10-mer count.

Regarding CCACCCAACC, the binding signal amounted to 0.00551 relative 10-mer count.

GCATACCCAC returned a binding signal of 0.154 relative 10-mer count.

In turn, CCCCACCCCC displayed a binding signal of 0.00419 relative 10-mer count.

Sequence GCCCCACCAC had a binding signal of 0.00743 relative 10-mer count.

CCCCGCCACC had a binding signal of 0.00336 relative 10-mer count.

Sequence CCCACCTCCC gave a binding signal of 0.00551 relative 10-mer count.

CCCCACCCAC: the binding signal amounted to 0.00587 relative 10-mer count.

CCCTACCCCA showed a binding signal of 0.00395 relative 10-mer count.

On to ACAAAAAAAA, for which the binding signal was 0.0899 relative 10-mer count.

AGGTGGGTGG gave a binding signal of 0.00443 relative 10-mer count.

CCGCCCCCTC yielded a binding signal of 0.00324 relative 10-mer count.

With CCACGTCCCC, the binding signal stood at 0.00252 relative 10-mer count.

The sequence AGGGTGGTGG came in with a binding signal of 0.00455 relative 10-mer count.

AAAAAAAAAA yielded a binding signal of 0.0538 relative 10-mer count.

GAAAAAAAAA registered a binding signal of 0.0513 relative 10-mer count.

Source of the values: article PMC13541613, “GHT-SELEX demonstrates unexpectedly high intrinsic sequence specificity and complex DNA binding of many human transcription factors”.
